Data as given in PubChem BioAssay (NCATS).
A number with no mark means an inactive call. Inconclusive results are not listed. Calls of active or inactive are those of the source. Unless noted, calls follow the shape of the dose curve; as a rule, active = well fitted curve in the direction sought with a large enough effect; inconclusive = small, poorly fitted or top-dose-only effect, or another doubt; inactive = no such curve, though single readings can be large; an effect the other way counts as inactive or inconclusive.

Legend:
[1] = target: Lysosomal acid glucosylceramidase (Homo sapiens) (UniProt P04062); assay: Glucocerebrosidase-p2 (AID 348; in the data active = potency below about 10 µM; also: potency is read from the fitted curve at half-maximal effect); conditions: purified GBA, blue fluorogenic substrate, 40 min
Summary of the method: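 Compounds titrated from 0.6 nM upwards against 0.2 nM enzyme in pH 5.9 citric acid/KH2PO4, taurocholate, tween-20; blue fluorogenic substrate 80 uM, 40 min room temperature, stopped and read Ex 365/Em 440 for AC50.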

[2] = AP1 Signaling Pathway (AID 357; active = well fitted curve in either direction with a large enough effect, not every such curve was filed as active; also: % is scaled to controls: 0 for no effect and ±100 for the full control effect); conditions: ME-180 AP-1-bla reporter, EGF-induced, beta-lactamase ratio, 5 h; at 7.69 µM (top of the series) unless noted
Summary of the method: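 AP-1-bla ME-180 cells with beta-lactamase reporter under AP-1 response element, stimulated with EC50 EGF; compounds titrated, 5 hours at 37 degrees Celsius. CCF4 read at 460/530 nm ratio; positive and negative modulators judged by AC50.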

[3] = target: Cytochrome P450 1A2 (Homo sapiens) (UniProt P05177); assay: p450-cyp1a2 (AID 410; calls by dose curve; also: potency is read from the fitted curve at half-maximal effect); conditions: recombinant CYP1A2, luciferin-ME demethylation, luminescence; series mostly up to 57 µM
Summary of the method: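 Human CYP1A2 (20nM) demethylated Luciferin-ME at its Km (100uM) in 100mM KPO4. After 10 min compound preincubation, NADPH regeneration ran the reaction 60 min at room temperature. Luciferin was read by luminescence, normalized to 57 uM furafylline.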

[4] = NFAT Signaling Pathway (AID 444; active = well fitted curve in either direction with a large enough effect, not every such curve was filed as active;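 also: carbachol stimulus at about its EC50 of 1 µM final; % is scaled to controls: 0 for no effect and ±100 for the full control effect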); conditions: Jurkat NFAT-bla M1, carbachol, beta-lactamase ratio, 5 h; at 7.69 µM (top of the series) unless noted
Summary of the method: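 Read-out: CCF4 FRET ratio (460 nm/530 nm) after 1 h RT dye loading, used for %activity and AC50 from titration series. Cells: Jurkat NFAT-β-lactamase/M1 line, treated with compound plus 1 uM carbachol for 5 h, 37 °C.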

[5] = Stat Signaling Pathway (AID 446; active = well fitted curve in either direction with a large enough effect, not every such curve was filed as active;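 also: ME-180 cervical cancer cells given 40 pM IL-6 alongside compound; SIE-controlled beta-lactamase reporter measured as 460/530 nm FRET emission ratio; % is scaled to controls: 0 for no effect and ±100 for the full control effect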); conditions: ME-180 SIE beta-lactamase reporter, IL-6 stimulated, 5 h; at 7.69 µM (top of the series) unless noted
Summary of the method: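 ME-180 cells carrying a SIE-driven beta-lactamase reporter are stimulated with 40 pM IL-6 for 5 h at 37C in the presence of compound. The 460/530 nm FRET substrate ratio is read after 2.5 h at RT. Data are normalised to 300 pM IL-6 and to 125 nM JAK inhibitor controls.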

[6] = target: Glucocorticoid receptor (Homo sapiens) (UniProt P04150); assay: GR-GFP Redistribution (AID 450;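 active = compounds whose dose series gives a full or clear partial fitted curve of increased nuclear translocation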; also: potency is read from the fitted curve at half-maximal effect); conditions: U2OS GR-GFP nuclear translocation, laser cytometry, 2 h
[7] = target: Glucocorticoid receptor (Homo sapiens) (UniProt P04150); assay: GR-EFC Redistribution (AID 451; calls by dose curve; also: potency is read from the fitted curve at half-maximal effect); conditions: CHO-K1 GR-EFC translocation, beta-gal luminescence, 2 h
Summary of the method: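 Translocation of GR-ED fusion to nuclear EA restores b-gal, read by luminescence after 1 h room-temperature detection. Engineered CHO-K1 biosensor cells, 1,000/well, exposed 2 h at 37 C to titrations up to 46 uM final.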

[8] = target: Mitogen-activated protein kinase 10 (Mus musculus) (UniProt Q61831); assay: JNK3 AlphaScreen Assay (AID 530; active = well fitted curve in either direction with a large enough effect, not every such curve was filed as active;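 also: kinase came from lysate of stimulated human HepG2 cells; signal reports phosphorylation of biotinylated GST-cJun 1-79 at Ser73 with 10 µM ATP; % is scaled to controls: 0 for no effect and ±100 for the full control effect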); conditions: JNK3 lysate, c-Jun phosphorylation; series mostly up to 57.1 µM
Summary of the method: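 Room-temperature AlphaScreen kinase assay; pre-activated HepG2 lysate as JNK3 source, biotin-GST-cJun(1-79) substrate, 10 uM ATP, compound 15 min preincubation.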

[9] = target: Cytochrome P450 3A4 (Homo sapiens) (UniProt P08684); assay: qHTS Assay for Activators of Cytochrome P450 3A4 (AID 885); conditions: recombinant CYP3A4, Luciferin-PPXE luminescence, 60 min; series mostly up to 57.1 µM; also: nearly all actives have a fitted effect of over 65% in size
Summary of the method: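 Human CYP3A4 (20 nM) with Luciferin-PPXE at 25 uM (its KM) in 200 mM KPO4; 10 min compound preincubation, then NADPH regeneration and 60 min reaction at RT. Luciferin read by luminescence; normalized to 57 uM ketoconazole full inhibition.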

[10] = target: Cytochrome P450 2C19 (Homo sapiens) (UniProt P33261); assay: qHTS Assay for Inhibitors and Substrates of Cytochrome P450 2C19 (AID 899); conditions: recombinant CYP2C19, luciferin-H EGE luminescence; series mostly up to 57.1 µM; also: potency is read from the fitted curve at half-maximal effect; nearly all actives have a fitted effect of over 60% in size
Summary of the method: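 Reactions contain 5nM enzyme, 10uM Luciferin-H EGE (KM) and 50mM KPO4; compound preincubates 10 min at 37C, NADPH regeneration starts turnover for 60 min. Luminescence after detection reagent gives activity.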

[11] = target: Dual specificity protein kinase CLK4 (Homo sapiens) (UniProt Q9HAZ1); assay: qHTS Assay for Inhibitors of CDC-like Kinase 4 (ADP-Glo Assay) (AID 1771); conditions: recombinant CLK4, ADP-Glo luminescence; series mostly up to 80 µM; also: nearly all actives have a fitted effect of over 70% in size; also: potency is read from the fitted curve at half-maximal effect
Summary of the method: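 Clk4 (25 nM) was incubated 1 hr at room temperature with 100 uM RS repeat peptide and 1 uM ATP in buffer with 2 mM MgCl2, 0.5 mM EGTA, 2.5 mM DTT. ADP formed was quantified by ADP-Glo luminescence.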

[12] = target: Dual specificity protein kinase CLK4 (Homo sapiens) (UniProt Q9HAZ1); assay: qHTS Assay for Inhibitors of CDC-like Kinase 4 (ADP-FP Assay) (AID 1795); conditions: Transcreener ADP fluorescence polarization; series mostly up to 50 µM; also: nearly all actives have a fitted effect of over 60% in size; also: potency is read from the fitted curve at half-maximal effect
Summary of the method: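 Inhibition of ADP formation by 6.25 nM Clk4 is measured using 1 uM ATP and 100 uM RS repeat peptide over one hour. Produced ADP displaces a fluorescent tracer from antibody, lowering polarization.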

[13] = Primary qHTS for small molecule stabilizers of the endoplasmic reticulum resident proteome: Secreted ER Calcium Modulated Protein (SERCaMP) assay (AID 1508630); conditions: SH-SY5Y GLuc-SERCaMP (Gaussia luciferase released on ER calcium loss) secretion, thapsigargin, luminescence; series mostly up to 38.4 µM; also: % is scaled to controls: 0 for no effect and ±100 for the full control effect
Summary of the method: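 GLuc-SERCaMP-expressing SH-SY5Y cells, pretreated 16 h with compound, are challenged with thapsigargin to empty ER calcium stores; after 4 h, coelenterazine is added directly to the medium and luminescence is imaged.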

[14] = target: 3',5'-cyclic-AMP phosphodiesterase 4B (Homo sapiens) (UniProt Q07343); assay: qHTS Assay for Inhibitors of PDE-IV (AID 607; active = well fitted activation curve with a large enough effect in the main read-out, with a control signal flat, not every such curve was filed as active; also: % of control where 0% means no effect); conditions: HEK293 ACTOne CNG channel cells, membrane potential fluorescence; series mostly up to 22.9 µM
Summary of the method: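 HEK293 ACTOne cells with CNG channel (1000/well), endogenous PDE4; membrane potential dye, compounds up to 22.9 uM final. Fluorescence Ex 535/Em 590; RO 20-1724 (100 uM final) as reference.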

[15] = target: Ubiquitin carboxyl-terminal hydrolase 1 (Homo sapiens) (UniProt O94782); assay: Inhibitors of USP1/UAF1: Pilot qHTS (AID 504865); conditions: purified USP1/UAF1, Ub-rhodamine cleavage fluorescence; series mostly up to 54.9 µM; also: nearly all actives have a fitted effect of over 35% in size; also: potency is read from the fitted curve at half-maximal effect
Summary of the method: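 Kinetic fluorescence assay: 1nM USP1/UAF1, 15 min compound preincubation, then 150nM Ub-Rho; 480/540 nm.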

[16] = target: Cytochrome P450 3A4 (Homo sapiens) (UniProt P08684); assay: qHTS Assay for Inhibitors and Substrates of Cytochrome P450 3A4 (AID 884); conditions: recombinant CYP3A4, Luciferin-PPXE luminescence; series mostly up to 57.1 µM; also: potency is read from the fitted curve at half-maximal effect; nearly all actives have a fitted effect of over 50% in size
Summary of the method: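 20 nM human CYP3A4 with 25 uM Luciferin-PPXE (at KM) in 200 mM KPO4, preincubated 10 min with compound; NADPH regeneration started a 60 min RT reaction. Luciferin detected by luminescence, normalized to 57 uM ketoconazole as full inhibition.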

[17] = target: Cytochrome P450 2C9 (Homo sapiens) (UniProt P11712); assay: qHTS Assay for Inhibitors and Substrates of Cytochrome P450 2C9 (AID 883); conditions: recombinant CYP2C9, luciferin-H luminescence, 60 min; series mostly up to 57.1 µM; also: nearly all actives have a fitted effect of over 60% in size; also: potency is read from the fitted curve at half-maximal effect
Summary of the method: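 Turnover of Luciferin-H (100uM, KM) by 10nM human CYP2C9 was measured over 60 min at 37C with NADPH regeneration; inhibitors and some substrates reduce luminescence. Data normalized to sulphaphenazole 57uM.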

[18] = target: Dual specificity protein kinase CLK4 (Homo sapiens) (UniProt Q9HAZ1); assay: qHTS Assay for Inhibitors of CDC-like Kinase 4 (Kinase-Glo Assay) (AID 1770); conditions: recombinant Clk4, Kinase-Glo ATP depletion luminescence; series mostly up to 66.7 µM; also: potency is read from the fitted curve at half-maximal effect; nearly all actives have a fitted effect of over 65% in size
Summary of the method: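 Inhibition was judged from remaining ATP, measured by Ultra-Glo luciferase bioluminescence after Clk4 (25 nM) had acted on RS peptide at 1 uM ATP for 4.5 hours, room temperature.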

[19] = target: Cytochrome P450 2D6 (Homo sapiens) (UniProt P10635); assay: qHTS Assay for Inhibitors and Substrates of Cytochrome P450 2D6 (AID 891); conditions: recombinant CYP2D6, luciferin-ME EGE luminescence; series mostly up to 57.1 µM; also: potency is read from the fitted curve at half-maximal effect; nearly all actives have a fitted effect of over 60% in size
Summary of the method: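 Human CYP2D6 (5 nM) with 30 uM Luciferin-ME EGE (at Km) in 100 mM KPO4, compound preincubated 10 min, then NADPH regeneration system for 60 min at room temperature. Luciferin read by luminescence; normalized to 1.43 uM quinidine.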

Sequence of Cytochrome P450 3A4 (Homo sapiens) (P08684 whole entry, looked up): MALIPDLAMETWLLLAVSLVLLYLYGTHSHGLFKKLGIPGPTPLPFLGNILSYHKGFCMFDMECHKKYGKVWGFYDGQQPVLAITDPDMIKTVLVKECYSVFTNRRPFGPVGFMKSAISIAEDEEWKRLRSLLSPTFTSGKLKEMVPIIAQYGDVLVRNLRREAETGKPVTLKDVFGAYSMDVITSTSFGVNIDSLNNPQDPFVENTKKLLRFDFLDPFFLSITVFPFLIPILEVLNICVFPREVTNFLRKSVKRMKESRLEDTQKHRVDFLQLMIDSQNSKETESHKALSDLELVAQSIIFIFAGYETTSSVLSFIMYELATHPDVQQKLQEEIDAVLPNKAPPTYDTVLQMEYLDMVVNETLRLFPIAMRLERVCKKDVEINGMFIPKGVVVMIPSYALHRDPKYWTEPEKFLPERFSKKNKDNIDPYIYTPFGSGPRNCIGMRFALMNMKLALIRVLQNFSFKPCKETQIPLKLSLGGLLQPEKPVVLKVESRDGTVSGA
Sequence of 3',5'-cyclic-AMP phosphodiesterase 4B (Homo sapiens) (Q07343 whole entry, looked up): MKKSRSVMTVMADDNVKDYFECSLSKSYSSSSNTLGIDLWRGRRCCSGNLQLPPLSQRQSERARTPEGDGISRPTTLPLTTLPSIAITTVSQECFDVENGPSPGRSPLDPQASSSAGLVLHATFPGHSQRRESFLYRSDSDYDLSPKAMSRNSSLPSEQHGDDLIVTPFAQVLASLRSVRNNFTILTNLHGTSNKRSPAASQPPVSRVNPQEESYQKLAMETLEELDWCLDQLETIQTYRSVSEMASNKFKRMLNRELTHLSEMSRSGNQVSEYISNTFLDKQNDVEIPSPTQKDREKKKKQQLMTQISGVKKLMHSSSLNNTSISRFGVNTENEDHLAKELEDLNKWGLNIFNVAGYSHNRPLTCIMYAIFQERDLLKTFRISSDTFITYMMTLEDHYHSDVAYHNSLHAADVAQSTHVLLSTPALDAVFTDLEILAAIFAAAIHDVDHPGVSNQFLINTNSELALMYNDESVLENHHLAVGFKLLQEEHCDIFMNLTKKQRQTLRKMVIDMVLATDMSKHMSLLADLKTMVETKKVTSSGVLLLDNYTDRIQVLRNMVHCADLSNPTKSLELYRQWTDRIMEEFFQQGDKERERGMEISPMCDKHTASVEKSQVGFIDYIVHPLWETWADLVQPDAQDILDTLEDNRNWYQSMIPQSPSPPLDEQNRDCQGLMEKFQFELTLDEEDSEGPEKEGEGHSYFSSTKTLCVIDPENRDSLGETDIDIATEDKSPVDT
Sequence of Glucocorticoid receptor (Homo sapiens) (P04150 whole entry, looked up, the tested form may be a part): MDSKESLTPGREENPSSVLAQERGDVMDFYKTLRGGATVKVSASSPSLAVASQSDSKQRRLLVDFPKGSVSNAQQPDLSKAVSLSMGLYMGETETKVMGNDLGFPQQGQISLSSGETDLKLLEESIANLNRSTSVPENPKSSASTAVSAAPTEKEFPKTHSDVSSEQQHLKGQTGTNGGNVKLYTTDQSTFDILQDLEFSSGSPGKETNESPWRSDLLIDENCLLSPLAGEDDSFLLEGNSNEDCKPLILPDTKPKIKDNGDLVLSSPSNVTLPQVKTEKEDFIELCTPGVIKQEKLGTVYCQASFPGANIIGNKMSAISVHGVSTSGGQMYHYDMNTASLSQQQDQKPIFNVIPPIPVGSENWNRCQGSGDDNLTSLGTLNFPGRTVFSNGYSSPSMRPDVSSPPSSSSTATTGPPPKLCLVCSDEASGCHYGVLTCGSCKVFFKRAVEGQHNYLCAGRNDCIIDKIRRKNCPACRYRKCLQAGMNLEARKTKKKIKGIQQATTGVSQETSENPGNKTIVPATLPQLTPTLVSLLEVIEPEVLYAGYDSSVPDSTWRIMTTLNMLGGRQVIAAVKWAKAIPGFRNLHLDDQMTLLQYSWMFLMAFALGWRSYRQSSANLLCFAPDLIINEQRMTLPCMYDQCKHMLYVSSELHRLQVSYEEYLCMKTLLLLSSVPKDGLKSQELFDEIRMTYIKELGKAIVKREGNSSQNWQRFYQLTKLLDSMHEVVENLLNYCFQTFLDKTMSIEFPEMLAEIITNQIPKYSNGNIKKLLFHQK
Sequence of Dual specificity protein kinase CLK4 (Homo sapiens) (Q9HAZ1 whole entry, looked up): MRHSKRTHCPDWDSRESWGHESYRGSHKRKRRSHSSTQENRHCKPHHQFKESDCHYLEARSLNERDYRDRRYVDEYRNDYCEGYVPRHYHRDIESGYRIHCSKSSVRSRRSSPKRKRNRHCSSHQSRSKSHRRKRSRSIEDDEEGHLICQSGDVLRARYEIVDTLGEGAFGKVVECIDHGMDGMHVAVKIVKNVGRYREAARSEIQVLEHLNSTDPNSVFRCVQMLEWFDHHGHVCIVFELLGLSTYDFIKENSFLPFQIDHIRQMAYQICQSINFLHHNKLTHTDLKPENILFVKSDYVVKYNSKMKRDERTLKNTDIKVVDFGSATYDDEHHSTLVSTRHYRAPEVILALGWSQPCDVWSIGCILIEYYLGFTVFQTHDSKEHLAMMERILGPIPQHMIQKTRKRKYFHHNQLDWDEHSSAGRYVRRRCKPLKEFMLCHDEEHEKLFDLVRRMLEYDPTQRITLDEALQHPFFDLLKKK
Sequence of Cytochrome P450 2C19 (Homo sapiens) (P33261 whole entry, looked up): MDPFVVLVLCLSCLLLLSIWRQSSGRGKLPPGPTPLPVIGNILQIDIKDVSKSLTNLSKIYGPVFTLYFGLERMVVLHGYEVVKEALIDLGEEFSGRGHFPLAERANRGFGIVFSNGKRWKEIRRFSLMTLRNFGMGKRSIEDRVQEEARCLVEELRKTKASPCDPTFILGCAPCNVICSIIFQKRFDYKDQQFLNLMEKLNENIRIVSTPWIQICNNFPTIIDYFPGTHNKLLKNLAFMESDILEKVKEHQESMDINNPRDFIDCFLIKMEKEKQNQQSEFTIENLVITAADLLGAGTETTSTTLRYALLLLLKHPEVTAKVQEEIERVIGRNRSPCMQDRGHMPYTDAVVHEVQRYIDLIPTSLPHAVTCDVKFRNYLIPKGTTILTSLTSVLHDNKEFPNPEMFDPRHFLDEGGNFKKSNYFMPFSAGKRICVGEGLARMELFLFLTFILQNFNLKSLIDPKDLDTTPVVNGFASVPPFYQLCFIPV
Sequence of Lysosomal acid glucosylceramidase (Homo sapiens) (P04062 whole entry, looked up): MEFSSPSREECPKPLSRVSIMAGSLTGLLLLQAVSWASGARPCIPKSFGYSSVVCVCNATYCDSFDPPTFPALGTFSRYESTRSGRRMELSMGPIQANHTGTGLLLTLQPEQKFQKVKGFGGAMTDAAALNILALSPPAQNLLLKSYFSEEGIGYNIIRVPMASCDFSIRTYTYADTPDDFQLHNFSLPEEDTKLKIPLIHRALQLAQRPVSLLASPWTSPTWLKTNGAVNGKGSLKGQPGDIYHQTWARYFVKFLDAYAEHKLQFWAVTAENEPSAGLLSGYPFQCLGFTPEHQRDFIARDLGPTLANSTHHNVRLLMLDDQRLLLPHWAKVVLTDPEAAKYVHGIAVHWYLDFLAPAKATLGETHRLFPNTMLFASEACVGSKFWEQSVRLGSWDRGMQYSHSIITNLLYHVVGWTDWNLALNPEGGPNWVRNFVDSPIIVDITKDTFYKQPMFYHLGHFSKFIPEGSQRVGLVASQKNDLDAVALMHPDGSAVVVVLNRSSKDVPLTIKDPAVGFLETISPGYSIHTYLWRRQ
Sequence of Ubiquitin carboxyl-terminal hydrolase 1 (Homo sapiens) (O94782 whole entry, looked up): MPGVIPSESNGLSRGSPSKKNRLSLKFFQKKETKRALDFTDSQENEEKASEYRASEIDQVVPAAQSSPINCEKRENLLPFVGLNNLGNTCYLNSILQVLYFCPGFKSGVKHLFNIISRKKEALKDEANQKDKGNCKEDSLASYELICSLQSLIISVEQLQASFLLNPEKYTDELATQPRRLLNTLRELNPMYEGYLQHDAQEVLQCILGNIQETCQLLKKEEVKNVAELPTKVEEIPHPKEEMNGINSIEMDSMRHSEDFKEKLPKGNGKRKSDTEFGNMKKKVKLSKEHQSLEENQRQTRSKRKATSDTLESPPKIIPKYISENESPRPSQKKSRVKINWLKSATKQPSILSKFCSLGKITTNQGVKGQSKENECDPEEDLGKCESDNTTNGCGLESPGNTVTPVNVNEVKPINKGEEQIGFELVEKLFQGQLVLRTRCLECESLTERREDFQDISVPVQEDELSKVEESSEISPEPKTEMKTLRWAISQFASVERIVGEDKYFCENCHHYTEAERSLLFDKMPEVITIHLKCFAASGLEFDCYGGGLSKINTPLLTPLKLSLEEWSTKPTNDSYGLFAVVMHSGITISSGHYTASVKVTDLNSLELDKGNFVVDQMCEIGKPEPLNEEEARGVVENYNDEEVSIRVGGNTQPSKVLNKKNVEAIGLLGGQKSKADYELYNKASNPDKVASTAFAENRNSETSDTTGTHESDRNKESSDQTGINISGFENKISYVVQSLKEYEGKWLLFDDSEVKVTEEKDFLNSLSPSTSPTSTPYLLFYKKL
Sequence of Cytochrome P450 1A2 (Homo sapiens) (P05177 whole entry, looked up): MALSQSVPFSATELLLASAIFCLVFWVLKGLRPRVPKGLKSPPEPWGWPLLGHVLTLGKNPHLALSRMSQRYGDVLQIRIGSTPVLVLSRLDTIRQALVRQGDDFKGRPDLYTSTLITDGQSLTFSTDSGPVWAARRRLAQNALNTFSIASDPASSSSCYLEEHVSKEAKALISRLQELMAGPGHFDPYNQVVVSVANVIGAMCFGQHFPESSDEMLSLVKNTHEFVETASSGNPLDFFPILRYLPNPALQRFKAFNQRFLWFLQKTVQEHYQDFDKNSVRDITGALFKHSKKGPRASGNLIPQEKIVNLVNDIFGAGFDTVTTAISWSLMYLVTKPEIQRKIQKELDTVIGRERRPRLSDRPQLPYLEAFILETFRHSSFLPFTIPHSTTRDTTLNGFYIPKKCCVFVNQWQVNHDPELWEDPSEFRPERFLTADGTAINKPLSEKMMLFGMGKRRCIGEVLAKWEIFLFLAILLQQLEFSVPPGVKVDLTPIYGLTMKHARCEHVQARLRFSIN

SMILES	Potency [1] [µM]	activity change, negative = inhibition [2] [%]	Potency [3]	activity change, negative = inhibition [4] [%]	activity, negative = inhibition [5] [%]	Potency [6] [µM]	Potency [7] [µM]	Potency [8]	Potency [9]	Potency [10]	Potency [11]	Potency [12]	outcome [13]	Potency [14]	Potency [15]	Potency [16]	activity change, negative = inhibition [17]	Potency [18]	Potency [17]	Potency [19]
Fc1ccc(Nc2ccnc(-c3ccc4c(c3)OCO4)n2)cc1	> 11.4	8.72	0.631 µM (active)	-0.562	-6.41	> 46	> 46	inactive	inactive	2 µM (active)	31.6 µM (active)	inactive	inactive							
Cn1c(=O)c(-c2cc(F)cc(F)c2)nc2cncnc21	> 11.4	-3.06	0.631 µM (active)	3.39	5.34	> 9.22	> 46	inactive	inactive		inactive	inactive	inactive	inactive	inactive					
N#Cc1ccccc1-c1ccc2ncnc(NC3CC3)c2c1	> 11.4	-12.1	0.1 µM (active)	21.2		> 46	> 46	inactive	inactive		5.62 µM (active)	7.08 µM (active)	inactive		inactive	2 µM (active)				
Cc1cnc(CNc2ncnc3ccc(-c4cccc(NS(C)(=O)=O)c4)cc23)cn1	> 11.4	-5.16			-9.12	> 46	> 46		inactive				inactive	inactive	inactive		32.5% [at 2.29 µM]	25.1 µM (active)		
COc1ccc2[nH]cc(CCNc3ncncc3-c3cccc(NS(C)(=O)=O)c3)c2c1		-19.1	12.6 µM (active)	15.3	-18.7	> 46	> 46	inactive	inactive	5.01 µM (active)			inactive	inactive	inactive	0.398 µM (active)		25.1 µM (active)	0.398 µM (active)	3.16 µM (active)
CS(=O)(=O)Nc1cccc(-c2cncnc2Nc2ccccc2)c1	> 11.4	-20.2	5.01 µM (active)	23.9	-2.71	> 46		inactive	inactive		22.4 µM (active)	inactive	inactive	inactive	inactive	0.501 µM (active)				
Clc1ccccc1-c1nc(NCc2cccnc2)c2ccccc2n1		-8.93	0.631 µM (active)	17.1	-13.8	> 46	> 46	inactive					inactive		20 µM (active)	2.51 µM (active)		28.2 µM (active)		
Cc1ccccc1-c1nccc(NCc2cccnc2)n1	> 11.4	13	0.2 µM (active)	3.23	-15.6	> 46	> 46	inactive	inactive	5.01 µM (active)	28.2 µM (active)	inactive	inactive	inactive	inactive	3.98 µM (active)				
N#CCCn1c(=O)c(-c2cccs2)nc2cnc(Nc3ccccc3)nc21	> 11.4		5.01 µM (active)	-22.7	-25	> 9.22	> 46	inactive	inactive		inactive	inactive	inactive	inactive	inactive					
N#Cc1ccccc1-c1ccc2ncnc(NCc3ccccc3)c2c1	> 11.4	-20.7		16.5	27.7	> 46	> 46	inactive					inactive					5.01 µM (active)		
CN(C)C(=O)c1ccc(-c2cncnc2Nc2ccc(F)cc2)cc1		-12.8		5.12	9.71	> 46	> 46	inactive			25.1 µM (active)	inactive	inactive		inactive					
CN(C)C(=O)c1ccc(-c2cc(N(C)Cc3ccco3)ncn2)cc1	> 11.4	-8.02	25.1 µM (active)	-13.4	16.7	> 46	> 46	inactive			28.2 µM (active)	inactive	inactive	inactive	inactive					
COc1ccc2[nH]cc(CCNc3ccnc(-c4c(C)noc4C)n3)c2c1	> 11.4	-4.62	2 µM (active)	9.64	-5.35	> 46	> 46	inactive	inactive	1.58 µM (active)	inactive	inactive	inactive	inactive	inactive	2.51 µM (active)				
